Data reported in PubChem BioAssay AID1159580 (chemical genetic matrix, 2015).
Where “and” joins values, the source holds several entries; their conditions need not be identical. Identical values can stand only once. In all, about 5,500 compounds went through this assay and about 2,000 (36%) were called active. Not shown: some 18% with an inconclusive outcome. Cut-off read from the data, not from the text of the source: active = normalized growth mostly below about 0.91 (no sharp cut-off); inconclusive = no clear call, values can overlap the other calls; inactive = mostly above about 0.92. The list shows a part of the results.

Assay: chemical genetic growth profiling, strain panel (AID 1159580);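 note: tested at 20 µM; growth read once vehicle control cultures reached saturation at 30 °C; 1 = growth at the plate median or of vehicle wells; lower values mean less growth of the strain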
Conditions: S. cerevisiae deletion strains, growth OD

Measured: normalized growth

CC(NCCc1ccc(O)cc1)C(O)c1ccc(O)cc1 (centres undefined)
active: locus YAL026C, strain drs2, stronger effect = lower value 0.504 | locus YDR392W, strain spt3, stronger effect = lower value 0.189 | locus YGL253W, strain hxk2, stronger effect = lower value 0.766 | locus YHR142W, strain chs7, stronger effect = lower value 0.812
inactive: locus YAL021C, strain ccr4, stronger effect = lower value 0.997 | locus YAL030W, strain snc1, stronger effect = lower value 1.01 | locus YBL061C, strain skt5, stronger effect = lower value 0.991 | locus YBR009C, strain hhf1, stronger effect = lower value 1.04 | locus YBR021W, strain FUR4, stronger effect = lower value 0.962 | locus YBR023C, strain chs3, stronger effect = lower value 0.989 | locus YBR171W, strain sec66, stronger effect = lower value 0.994 | locus YBR229C, strain ROT2, stronger effect = lower value 0.988 | locus YBR231C, strain swc5, stronger effect = lower value 1.01 | locus YBR279W, strain paf1, stronger effect = lower value 0.978 | locus YCL011C, strain gbp2, stronger effect = lower value 0.991 | locus YCL016C, strain dcc1, stronger effect = lower value 0.968 | locus YCL029C, strain bik1, stronger effect = lower value 0.977 | locus YCL061C, strain MRC1, stronger effect = lower value 0.999 | locus YCL069W, strain vba3, stronger effect = lower value 0.973 | locus YCR088W, strain abp1, stronger effect = lower value 0.997 | locus YDL005C, strain med2, stronger effect = lower value 0.983 | locus YDL035C, strain GPR1, stronger effect = lower value 0.982 | locus YDL040C, strain nat1, stronger effect = lower value 0.99 | locus YDL074C, strain BRE1, stronger effect = lower value 0.999 | locus YDL101C, strain DUN1, stronger effect = lower value 0.985 | locus YDL134C, strain PPH21, stronger effect = lower value 0.977 | locus YDL185W, strain tfp1, stronger effect = lower value 0.979 | locus YDL192W, strain arf1, stronger effect = lower value 0.982 | locus YDR001C, strain nth1, stronger effect = lower value 0.998 | locus YDR069C, strain doa4, stronger effect = lower value 1.01 | locus YDR101C, strain arx1, stronger effect = lower value 0.997 | locus YDR137W, strain rgp1, stronger effect = lower value 0.982 | locus YDR150W, strain NUM1, stronger effect = lower value 0.994 | locus YDR159W, strain sac3, stronger effect = lower value 1 | locus YDR162C, strain NBP2, stronger effect = lower value 0.984 | locus YDR195W, strain ref2 0.99 | locus YDR297W, strain sur2, stronger effect = lower value 1.01 | locus YDR318W, strain mcm21, stronger effect = lower value 0.986 | locus YDR334W, strain swr1, stronger effect = lower value 0.984 | locus YDR335W, strain msn5, stronger effect = lower value 0.952 | locus YDR388W, stronger effect = lower value 0.981 | locus YDR502C, strain sam2, stronger effect = lower value 0.983 | locus YEL003W, strain gim4, stronger effect = lower value 0.999 | locus YEL037C, strain rad23, stronger effect = lower value 0.954 | locus YEL061C, strain CIN8 (second series), stronger effect = lower value 0.989 | locus YEL061C, strain CIN8, stronger effect = lower value 0.993 | locus YER015W, strain faa2, stronger effect = lower value 0.995 | locus YER016W, strain bim1, stronger effect = lower value 0.984 | locus YER110C, stronger effect = lower value 0.977 | locus YER111C, strain swi4, stronger effect = lower value 0.979 | locus YER155C, strain BEM2 (second series), stronger effect = lower value 0.948 | locus YER155C, strain BEM2, stronger effect = lower value 0.983 | locus YER167W, strain BCK2, stronger effect = lower value 0.983 | locus YFR010W, strain ubp6, stronger effect = lower value 0.922 | locus YGL078C, strain dbp3, stronger effect = lower value 0.984 | locus YGL086W, strain mad1, stronger effect = lower value 0.987 | locus YGL167C, strain pmr1, stronger effect = lower value 0.997 | locus YGL173C, strain kem1, stronger effect = lower value 1.02 | locus YGL227W, strain vid30, stronger effect = lower value 0.993 | locus YGL240W, strain doc1, stronger effect = lower value 1.02 | locus YGL248W, strain PDE1, stronger effect = lower value 0.996 | locus YGR078C, strain PAC10, stronger effect = lower value 1 | locus YGR135W, strain pre9, stronger effect = lower value 0.972 | locus YGR229C, strain SMI1, stronger effect = lower value 0.989 | locus YGR252W, strain gcn5, stronger effect = lower value 0.946 | locus YHR013C, strain ard1, stronger effect = lower value 0.953 | locus YHR027C, strain rpn1, stronger effect = lower value 1.01 | locus YHR030C, strain SLT2, stronger effect = lower value 0.986 and 1 | locus YHR079C, strain IRE1 (second series), stronger effect = lower value 0.979 | locus YHR079C, strain IRE1, stronger effect = lower value 1.01 | locus YHR094C, strain hxt1, stronger effect = lower value 0.978 | locus YHR129C, strain ARP1, stronger effect = lower value 0.986 | locus YHR200W, strain rpn10, stronger effect = lower value 0.985 | locus YIL066C, strain RNR3, stronger effect = lower value 0.99 | locus YIL073C, strain SPO22, stronger effect = lower value 0.946 | locus YIL125W, strain kgd1, stronger effect = lower value 0.99 | locus YIR030C, strain dcg1, stronger effect = lower value 0.983 | locus YJL092W, strain hpr5, stronger effect = lower value 0.973 | locus YJL095W, strain BCK1 (second series), stronger effect = lower value 0.998 | locus YJL095W, strain BCK1, stronger effect = lower value 1.03 and 1.02 | locus YJL115W, strain asf1, stronger effect = lower value 0.975 | locus YJL129C, strain trk1, stronger effect = lower value 0.973 | locus YJL134W, strain LCB3, stronger effect = lower value 0.99 | locus YJL154C, strain vps35, stronger effect = lower value 0.983 | locus YJL164C, strain tpk1, stronger effect = lower value 0.987 | locus YJL166W, strain qcr8, stronger effect = lower value 1.03 | locus YJL168C, strain set2, stronger effect = lower value 0.983 | locus YJL187C, strain SWE1 (second series), stronger effect = lower value 1 | locus YJL187C, strain SWE1, stronger effect = lower value 0.998
